Results on 20 compounds are retold here after PubChem BioAssay (Tox21).

The nature of test [1]: A CellTox Green Cytotoxicity Assay to monitor cytotoxicity in HEK293 cells - 32 hour (AID 1224881). Note: nearly all actives have a fitted effect of over 40% in size. Note: potency is the fitted concentration of half-maximal effect. In short, it runs like this:
(§1)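 Homogeneous no-lysis format: HEK293 cell suspension mixed with CellTox Green reagent, seeded, incubated 5 h at 37 C/5% CO2, then dosed by pintool with compound in DMSO.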

A short description of test [2]: A CellTox Green Cytotoxicity Assay to monitor cytotoxicity in HepG2 cells - 0 hour (AID 1224882). Note: nearly all actives have a fitted effect of over 35% in size. In short, it runs like this:
(§2)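 Fluorescent DNA-binding dye, 600 HepG2 cells/well, 5 h preincubation then compound in DMSO; same plates read at 0–40 h, 37 C.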

The nature of test [3]: A CellTox Green Cytotoxicity Assay to monitor cytotoxicity in HepG2 cells - 32 hour (AID 1224883). Note: nearly all actives have a fitted effect of over 50% in size. Note: potency is the fitted concentration of half-maximal effect. In short, it runs like this:
as §2

A short description of test [4]: A CellTox Green Cytotoxicity Assay to monitor cytotoxicity in HEK293 cells - 8 hour (AID 1224884). Note: nearly all actives have a fitted effect of over 35% in size. In short, it runs like this: as §1
Test [5] in a line: qHTS RealTime-Glo MT Cell Viability Assay in HepG2 cells - 16 hour (AID 1224885). Note: nearly all actives have a fitted effect of over 50% in size. Note: potency is the fitted concentration of half-maximal effect. The method in brief: (§3)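 HepG2 suspension premixed with RealTime-Glo reagents is plated at 600 cells per well and left 5 h at 37 C/5% CO2. Compounds in DMSO then go in, and bioluminescence reflecting viable cell number is recorded over 40 h.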
(In general: In qHTS, concentration-response curves come from the screen itself.)

Test [6] is described as follows: qHTS RealTime-Glo MT Cell Viability Assay in HEK293 cells - 24 hour (AID 1224886). Note: nearly all actives have a fitted effect of over 50% in size. Note: potency is the fitted concentration of half-maximal effect. In short, it runs like this: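 Reads taken at 0, 8, 16, 24, 32 and 40 h from the same wells. HEK293 cells (600/well) carried RealTime-Glo reagents from seeding, with compound added after a 5 h settle at 37 C.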
Test [7] can be described thus: qHTS RealTime-Glo MT Cell Viability Assay in HEK293 cells - 8 hour (AID 1224887). Note: nearly all actives have a fitted effect of over 50% in size. Note: potency is the fitted concentration of half-maximal effect. In short, it runs like this: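 Measured as luminescence from the same continuously cultured HEK293 wells at successive time points (0, 8, 16, 24, 32, 40 h) after compound addition. Reagent present from seeding; dosing at 5 h; incubation 37 C.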
A short description of test [8]: A CellTox Green Cytotoxicity Assay to monitor cytotoxicity in HEK293 cells - 16 hour (AID 1224888). Note: nearly all actives have a fitted effect of over 35% in size. Note: potency is the fitted concentration of half-maximal effect. The method in brief: as §1
Test [9] in a line: qHTS RealTime-Glo MT Cell Viability Assay in HepG2 cells - 0 hour (AID 1224889). Note: nearly all actives have a fitted effect of over 50% in size. In short, it runs like this:
as §3

Test [10] is described as follows: A CellTox Green Cytotoxicity Assay to monitor cytotoxicity in HepG2 cells - 8 hour (AID 1224890). Note: nearly all actives have a fitted effect of over 45% in size. Note: potency is the fitted concentration of half-maximal effect. The method in brief: as §2

Values joined by “and” are separate entries in the source; they are usually repeats but may differ in a detail not shown here. Identical values can stand only once. Records with an inconclusive call do not appear. Where a structure was tested more than once in an assay, its records may differ in their call. Active and inactive are the calls of the source. Calls come from the whole dose curve; as a rule, active = well fitted curve in the direction sought with a large enough effect in the repeat runs; inconclusive = weak or mixed curves; inactive = no such curve, though single readings can be large; an effect the other way counts as inactive or inconclusive.

On to `CC1(C)Cc2cccc(O)c2O1`, for which the Potency entry in test [1], in test [2], in [3], in test [4], in [5] and in test [6] was “inactive” in each case. For the same compound, the Potency entry in [7], in test [8], in test [9] and in test [10] was “inactive” throughout.
In the case of `CC(O)CN(CC(C)O)CC(C)O` (stereo not given), the Potency result in test [1], in [2], in test [3], in [4], in test [5] and in test [6] was “inactive” throughout. Besides, the Potency entry in test [7], in test [8], in test [9] and in [10] was “inactive” throughout.
Take `COP(=S)(OC)SCn1nnc2ccccc2c1=O`: the Potency entry in [1], in test [2], in test [3], in test [8], in test [9] and in [10] was “inactive” throughout.
Consider `N#Cc1cccnc1`, for which the Potency result in test [1], in test [2], in test [3], in test [5], in test [6] and in [7] was “inactive” each time. Further, the Potency entry in test [8], in test [9] and in [10] was “inactive” throughout.
For `O=C1Nc2ccc(Cl)cc2C(c2ccccc2)=NC1O` (stereo not given), the Potency result in [1], in test [2], in test [3], in test [5], in test [6] and in [7] was “inactive” throughout. The Potency entry in test [8], in test [9] and in test [10] was “inactive” in each case.
For `O=S(=O)(O)C(F)(F)C(F)(F)C(F)(F)C(F)(F)C(F)(F)C(F)(F)C(F)(F)C(F)(F)F`, the Potency in test [1] was 33 µM (active) and inactive and 21.9 µM (active); in test [3], 18.6 µM (active) and inactive. The Potency result in test [2], in test [6], in [7] and in test [10] was “inactive” throughout.
Consider `CCOS(=O)(=O)OCC`, for which the Potency entry in [1], in [2], in test [3], in test [6], in test [7] and in test [8] was “inactive” throughout. In addition, the Potency entry in test [9] and in [10] was “inactive” each time.
As for `C=C(C)C#N`, the Potency entry in test [1], in test [2], in test [3], in test [7], in test [8] and in test [9] was “inactive” each time. The Potency entry in [10] is “inactive”. Besides, in test [6], the Potency entry was “inactive and 13.8 µM (active)”.
On to `C[N+](C)(C)CC(=O)[O-]`, for which the Potency result in test [1], in [2], in test [3], in test [5], in test [6] and in test [7] was “inactive” in each case. The Potency entry in [8], in test [9] and in [10] was “inactive” each time.
Consider `O=[N+]([O-])/N=C1\NCCN1Cc1ccc(Cl)nc1`, for which the Potency entry in [1], in test [2], in test [3], in test [5], in test [6] and in [7] was “inactive” in each case. Further, the Potency entry in test [8], in test [9] and in test [10] was “inactive” each time.
For the compound `CCCCSP(=O)(SCCCC)SCCCC`, the Potency result in test [1], in test [2], in [3], in [5], in test [6] and in test [7] was “inactive” throughout. Also, the Potency entry in [8], in test [9] and in [10] was “inactive” throughout.
For the compound `CN(C)c1nc(=O)n(C2CCCCC2)c(=O)n1C`, the Potency result in test [1], in test [2], in [3], in [5], in test [6] and in test [7] was “inactive” in each case. Further, the Potency result in test [8], in [9] and in test [10] was “inactive” each time.
With `OC(c1ccc(Cl)cc1)(c1cncnc1)c1ccccc1Cl` (stereo not given), the Potency is 25 µM (active) and inactive in test [1]; 17.7 µM (active) and inactive in test [3]; 7.04 µM (active) in test [6]; 22.3 µM (active) in [7]. Moreover, the Potency result in [2], in test [4], in test [9] and in test [10] was “inactive” throughout.
Consider `CNC(=S)S`, for which the Potency entry in [1], in test [2], in test [3], in test [4], in test [6] and in test [7] was “inactive” throughout. Moreover, the Potency result in [8], in [9] and in test [10] was “inactive” in each case.
Consider `ClC(Cl)(Cl)c1ccccc1`, for which the Potency entry in test [1], in [2], in test [3], in test [6], in [7] and in test [8] was “inactive” each time. The Potency result in test [9] and in test [10] was “inactive” in each case.
In the case of `O=C1C(Cl)=C(Cl)C(=O)c2ccccc21`, the Potency is 6.19 µM (active) and 6.17 µM (active) in [1]; 15.5 µM (active) and 4.9 µM (active) in [3]; 21.9 µM (active) and 6.92 µM (active) in [5]; 6.19 µM (active) and 9.77 µM (active) in test [6]; 6.19 µM (active) and 7.76 µM (active) in test [7]; 4.91 µM (active) in test [8]. For the same compound, the Potency in test [10] was 15.5 µM (active) and 6.17 µM (active). Further, in [2], the Potency entry is “inactive”.
For `C[N+](C)(C)C`, the Potency result in test [1], in [2], in test [3], in test [5], in [6] and in [7] was “inactive” in each case. Further, the Potency entry in [8], in test [9] and in test [10] was “inactive” throughout.
As to `Clc1cccc(C(Cl)(Cl)Cl)n1`, the Potency entry in test [1], in [2], in test [5], in [6], in test [7] and in [8] was “inactive” in each case. Also, the Potency entry in [9] and in test [10] was “inactive” each time. Besides, in [3], the Potency is 54.5 µM (active).
Consider `CC(C)Nc1ccc(Nc2ccccc2)cc1`, for which the Potency was 48.8 µM (active) and 49 µM (active) in [1]; 43.6 µM (active) in [3]; 54.7 µM (active) and 49 µM (active) in test [5]; 17.3 µM (active) and 19.5 µM (active) in test [6]; 15.4 µM (active) and 17.4 µM (active) in test [7]; 54.9 µM (active) in test [8]. Also, the Potency result in test [10] is “inactive and 49 µM (active)”. Also, the Potency result in test [2] was “inactive”.
For `[CH3][Sn]([Cl])([Cl])[Cl]`, the Potency entry in test [2], in [3], in [4], in test [5], in test [6] and in test [7] was “inactive” each time. Besides, the Potency entry in test [8], in test [9] and in [10] was “inactive” each time.
